Source: PubChem BioAssay (National Center for Advancing Translational Sciences (NCATS))
A selection: hits, their analogues and other compounds. The true share with any hit is near 12%.
Shiga inhibitor: blocks Shiga toxin action in Vero cells; AID 2315; actives 9.2% (n = 290,000); inhibition, % at 38.7 µM; Vero cells, Shiga toxin protein synthesis inhibition reporter; in the data active = inhibition mostly above about 28%, no sharp cut-off; inactive = mostly below about 43%; also: 0% is about no effect
SARS PLpro yeast: SARS-CoV PLP inhibition in yeast; S. cerevisiae expressing SARS-CoV PLpro, growth rescue; Potency, µM (titrated, usually from 32.9 µM), for inactives: top-dose activity, positive = growth rescue, usual class: activators; actives 0.19% (n = 330,000); AID 485353; also: potency is read from the fitted curve at half-maximal effect; 0% is about no effect; nearly all actives have a fitted effect of over 55% in size
CHX counter: counter-screen for Shiga toxin inhibitors: cycloheximide protein synthesis inhibition. cell reporter, cycloheximide protein synthesis inhibition counterscreen. max response, %. actives 12% (n = 300,000); in the data active = max response mostly above about 13%, no sharp cut-off; inactive = mostly below about 14%; also: read at 38.3 µM for the half of the compounds with a filed dose; 0% is about no effect
NS1 inh: influenza NS1 inhibition; Potency, µM (top dose mostly 46.1 µM), inactives show at the top dose activity, positive = more growth; actives 0.4% (n = 270,000); AID 2326; also: potency is read from the fitted curve at half-maximal effect; actives are rising curves; nearly all actives have a fitted effect of over 50% in size
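A cell-based growth assay was used: compounds that relieve NS1-induced slow growth of budding yeast raise OD600. Assay medium was yeast nitrogen base with ammonium sulphate and -URA supplement, pH 6.0, with 2% galactose.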
* marks the source's active call; other numbers are inactive results; ? = inconclusive; · = no result shown; ! = not confirmed by another sample. Unless noted, calls follow the shape of the full dose curve.

SMILES | Shiga inhibitor | SARS PLpro yeast | CHX counter | NS1 inh
Cc1ccccc1CSCCNC(=O)c1ccccc1 | 12 | 2% | 12 | -8%
Cc1cc(NC(=O)COC(=O)c2cccc(OCc3ccccc3)c2)no1 | 7 | -1% | -4 | 8%
CC1SC(C)C(=O)N(CC(=O)Nc2ccc([N+](=O)[O-])cc2)C1=O (stereo not drawn) | -6 | -1% | -3 | ·
COc1ccc(Nc2nnc(SCC(=O)NC3CC3)s2)cc1 | · | -3% | · | ·
Cc1c(Cl)cc(C(C)(C)C)c(O)c1Cc1c(C)c(Cl)cc(C(C)(C)C)c1O | · | · | · | -19%
CCNC(=O)COC(=O)c1sccc1C | -3 | -2% | 5 | ·
CCOC(=O)C1(Cc2ccccc2C)CCCN(C(=O)c2sccc2C)C1 (stereo not drawn) | 20 | -1% | 29* | -14%
CN(C)c1ccc(/C=N/NC(=O)CCc2nc3ccccc3[nH]2)cc1 | 21 | 0% | 3 | -7%
CCN(CC)CCC(c1ccc(N(C)C)cc1)c1c(OC)cc(OC)c2c(C)cc(=O)oc12 (stereo not drawn) | -12 | · | -5 | ·
CC(C)C(=O)Nc1nnc(CCc2nnc(NC(=O)C(C)C)s2)s1 | 15 | -2% | -5 | -6%
CCOc1ccccc1N(CC(=O)Nc1cccnc1)S(=O)(=O)c1ccc(C)cc1 | 160* | 0% | 50* | -3%
Cc1ccc(NC(=O)N(CCC(=O)O)Cc2ccccc2)cc1 | -9 | 1% | -1 | 5%
CC(c1ccccc1)N1CC(C(=O)Nc2nccs2)CC1=O (stereo not drawn) | 19 | 0% | -1 | 7%
COc1cc(SC)ccc1C(=O)NC(C)C | 23 | 2% | 4 | 2%
Cc1ccc(SCC(Cc2ccccc2)N2CCN(CCc3ccccc3)CCC2=O)cc1 (stereo not drawn) | -10 | · | -2 | ·
COc1cccc(-n2c(=O)[nH]cc(C(=O)Nc3ccc(NC(C)=O)cc3)c2=O)c1 | -3 | -1% | -2 | 1%
COc1ccccc1NC(=O)CCn1c(=S)oc2ccccc21 | 9 | -1% | -2 | -1%
COc1ccccc1C(=O)NCC(=O)NCc1cc(=O)n(C)c(=O)n1C | -7 | 2% | -3 | -12%
Cn1ccnc1SCc1cc(=O)[nH]c2ccccc12 | 19 | 2% | 17* | -8%
CCC(C)c1ccccc1NC(=O)C(C)NCCN(C)C (stereo not drawn) | -4 | -1% | -1 | 1%
Cc1cccc(C)c1NC(=O)COc1ccc2c(C)c(Cc3ccccc3)c(=O)oc2c1 | -24 | -5% | 1 | 5%
Cc1ccc(N2C(=O)CC(N3CCN(c4ccccn4)CC3)C2=O)cc1 (stereo not drawn) | -6 | -5% | -4 | 3%
COc1cccc(N2CC(C(=O)Nc3nnc(SCC(=O)c4ccccc4)s3)CC2=O)c1 (stereo not drawn) | -12 | 13% | 1 | 28%
O=C(O)CN1C(=O)O[C@@H](c2ccccc2)C1=O | · | · | · | 1%
COc1ccc(-c2cc(C(=O)NC3CCCC3)no2)cc1OC | 26* | 3% | 24* | 4%
SMILES | Shiga inhibitor | SARS PLpro yeast | CHX counter | NS1 inh
CC(=O)c1cccc(NC(=O)Nc2ccc3c(c2)N(C)C(=O)CS3)c1 | -6 | 2% | -1 | -23%
COc1ccc(C2=NN(C(C#N)c3ccc(OC)cc3)C(c3ccccc3)C2)cc1 (stereo not drawn) | 83* | -9% | 33* | -35%
C/C(=N\Nc1ccc(F)cc1F)c1ccccc1O | 79* | -5% | 28* | ·
COc1ccc(NC(=O)CSc2nnc(-c3cccnc3)o2)cc1 | -5 | 6% | -1 | 0%
COc1c(C(=O)NCCSC(C)(C)C)ccc2ccccc12 | 39* | -2% | 13* | -11%
O=C1CCC(c2ccc(-n3ccnc3)cc2)=NN1 | · | · | · | 3%
COc1ccc(C2=NN(Cc3ccccc3)C3C(=O)NC(=O)C23)cc1 (stereo not drawn) | 40 | -1% | 20* | -3%
Cc1ccc(NC(=O)C(=O)NCCc2c[nH]c3ccccc23)cc1C | -6 | 1% | 2 | 5%
O=C(NCc1ccccc1Cl)c1ccc(CSc2nc3ccncc3[nH]2)cc1 | -5 | 0% | -4 | 10%
CC(C)(C)c1ccc(NC(=O)COc2ccc(-n3ccnc3)cc2)cc1 | 49* | -16% | 36* | -48%
CCS(=O)(=O)c1ccc2oc(Nc3ccc(C(C)(C)C)cc3)nc2c1 | 3 | 1% | -2 | ·
O=C(CCCN1C(=O)/C(=C\c2ccccc2)SC1=S)Nc1ccc(O)cc1 | 3 | -1% | 26* | -5%
COc1cccc2c1C(=O)c1c(O)c3c(c(O)c1C2=O)C[C@@](O)(C(C)=O)C[C@@H]3O[C@H]1C[C@H](N)[C@H](O)[C@H](C)O1 | 42*! | -40% | 5 | -59%
CC(Sc1nnc(C2CC2)n1C1CC1)C(=O)Nc1cccc(S(=O)(=O)N2CCOCC2)c1 (stereo not drawn) | · | 1% | · | ·
CCOC(=O)/C(C#N)=C1\SS/C(=C(/C#N)C(=O)OCC)S1 | 50* | -4% | 35* | -40%
CCc1nnc(NC(=O)c2ccc(N3C(=O)CCC3=O)cc2)s1 | 35 | -3% | 16* | ?
COc1cccc(/C=C/c2nc(C#N)c(NCC(C)C)o2)c1 | 85* | -4% | 29* | -1%
O=C1c2ccccc2-c2nc3ccccc3n21 | 2 | 0% | -3 | 3%
COc1ccc(/C(N)=N/OC(=O)COc2ccccc2Cl)cc1 | 26* | -11% | 46* | -3%
O=C(c1c(F)cccc1F)N1CCCC(c2nc(-c3ccc(F)cc3)no2)C1 (stereo not drawn) | · | 3% | 24* | -20%
COc1ccc(-c2[nH]ncc2CN(CCO)Cc2cccs2)c(F)c1 | -15 | -5% | 1 | 3%
COc1ccc(C(=O)N/N=C/c2ccc3cccc(OCc4ccccc4)c3n2)cc1 | 61* | -8% | 22* | 1%
COc1cccc(/C=C2/SC(=S)N(CCCC(=O)Nc3ccc(O)cc3)C2=O)c1 | 44* | 1% | 27* | -5%
O=C(Nc1nc2ccccc2n1CCN1CCOCC1)c1ccccc1 | 18 | -4% | 10* | -4%
O=[N+]([O-])c1ccc(-c2cn(-c3ccccc3F)c(=S)[nH]2)cc1 | 131* | 0% | 42* | ·
SMILES | Shiga inhibitor | SARS PLpro yeast | CHX counter | NS1 inh
COc1ccc(-c2noc(CNC(=O)c3ccc4c(c3)OCO4)n2)cc1 | -11 | -1% | -3 | -29%
O=C1NC(=O)C(=Cc2ccc(-c3ccc(Cl)cc3)o2)C(=O)N1 | 0 | 6% | 1 | -3%
CC(C)(C)NC(=O)N1CCN(c2nc3ccc(Cl)cc3s2)CC1 | 42* | 0% | 15 | -6%
CCSc1nnc(NC(=O)c2ccccc2C)s1 | 125* | 0% | 36* | ·
Cc1cccc(/N=C/c2nc(-c3ccccc3Br)oc2O)n1 | 32 | 0% | 21* | ·
O=C(/C=C/c1cccs1)Nc1ccc(Br)cn1 | 60* | -18% | 43* | 0%
Cc1nnc2n1N=C(c1ccc(OC(F)F)cc1)C(C)S2 (stereo not drawn) | -15 | -3% | 4 | 26%
Oc1ccc(O)c(Cc2nc3ccccc3s2)c1 | 43* | 1% | 32* | ·
Cc1ccc(S(=O)(=O)n2nc(-c3ccco3)nc2N)cc1 | -16 | 1% | -5 | -3%
CSC(=CC(=O)c1ccccc1)SC | 66* | -13% | 25* | -31%
O=C1OC(c2ccc(F)cc2)=N/C1=C\c1ccc(Br)o1 | 10 | 1% | 11 | ·
O=[N+]([O-])c1ccc(Cl)c(/C=N/N2CCN(c3ccccc3)CC2)c1 | 11 | -2% | -3 | -13%
CCOc1ccc(Cc2noc3c2C(=O)CC(C)(C)C3)cc1OCC | -12 | -4% | -7 | ·
